Test results reported in PubChem BioAssay AID623911 (Vanderbilt High Throughput Screening Facility, 2012).
The campaign covered roughly 2,100 compounds. About 770 (37%) were called active. The list shows a part of the results. Values without a mark were called inactive.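 The calls were made as follows: active = by-eye trace score of 1 for enhancers or -1 for inhibitors, so actives lie on both sides (some results past the limit were not filed as active); inactive = score 0, or 3 fluorescent, or 4 baseline rise.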

target: G protein-activated inward rectifier potassium channel 2 (Homo sapiens) + G protein-activated inward rectifier potassium channel 1 (Homo sapiens) (UniProt P48051+P48549); experiment: GIRK1/2 thallium flux modulators, retest, confirmation, cell-based, HEK293 rmGlu8/hGIRK1/2, FluoZin-2 (AID 623911); conditions: HEK293 rmGlu8/hGIRK1/2, thallium flux FluoZin-2; actives lie on both sides; glutamate co-added at its EC20 level
Sequence (P48051 whole entry, looked up): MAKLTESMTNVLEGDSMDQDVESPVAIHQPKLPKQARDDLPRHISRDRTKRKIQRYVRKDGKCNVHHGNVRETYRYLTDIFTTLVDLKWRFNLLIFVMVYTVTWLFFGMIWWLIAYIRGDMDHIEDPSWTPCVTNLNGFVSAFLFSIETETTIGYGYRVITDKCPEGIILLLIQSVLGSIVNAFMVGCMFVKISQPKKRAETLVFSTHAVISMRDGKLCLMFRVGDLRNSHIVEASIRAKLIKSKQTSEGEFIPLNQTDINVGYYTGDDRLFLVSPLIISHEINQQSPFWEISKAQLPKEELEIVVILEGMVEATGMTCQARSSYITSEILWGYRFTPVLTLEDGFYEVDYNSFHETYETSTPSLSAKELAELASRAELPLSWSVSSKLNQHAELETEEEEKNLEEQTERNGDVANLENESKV
Sequence (P48549 whole entry, looked up): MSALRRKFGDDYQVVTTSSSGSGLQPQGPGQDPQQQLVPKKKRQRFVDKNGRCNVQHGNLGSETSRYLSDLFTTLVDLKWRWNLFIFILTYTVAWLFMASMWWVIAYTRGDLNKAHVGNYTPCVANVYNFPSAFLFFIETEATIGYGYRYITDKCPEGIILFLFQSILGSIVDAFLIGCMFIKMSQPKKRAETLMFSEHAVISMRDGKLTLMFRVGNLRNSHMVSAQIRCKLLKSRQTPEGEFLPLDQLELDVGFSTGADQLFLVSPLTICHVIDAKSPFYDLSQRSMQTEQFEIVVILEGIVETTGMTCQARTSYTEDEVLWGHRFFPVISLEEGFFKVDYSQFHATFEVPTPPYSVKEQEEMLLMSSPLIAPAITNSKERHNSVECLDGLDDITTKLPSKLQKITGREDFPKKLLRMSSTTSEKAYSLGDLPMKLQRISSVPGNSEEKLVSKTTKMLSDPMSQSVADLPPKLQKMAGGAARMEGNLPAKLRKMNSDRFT

Row | SMILES | manual score
1 | CCOC(=O)C1=C(C)NC2=C(C(=O)C(C(=O)OCC)C(c3ccccc3OC)C2)C1c1ccccn1 (stereo not given) | 0
2 | Cc1c(C#N)c2ccccc2n1CC(=O)O | 0
3 | CC(C)NC(=S)N/N=C/c1cc(Br)ccc1O | 0
4 | N=c1oc2ccc3ccccc3c2cc1-c1nc(-c2ccccc2)cs1 | 3
5 | CN=C1SC(C(=O)O)CC(=O)N1C (stereo not given) | 0
6 | O=C(NC(=S)Nc1ccccc1N1CCCC1)c1ccccc1[N+](=O)[O-] | 0
7 | COc1ccc(C(=O)N2C(=S)NC(=O)/C2=C\c2ccc(C)cc2)cc1 | 0
8 | COc1cc(OC)cc(-c2nnc(Nc3nc4c(F)cccc4s3)o2)c1 | 0
9 | O=C(O)CCCCCNc1nc2ncn(Cc3ccccc3)c2c(=O)[nH]1 | 0
10 | CC1CCCC(NC(=S)NC(=O)c2cncc(Br)c2)C1C (stereo not given) | 1 (active)
11 | CC(=O)C1=C(C)NC(SCc2ccc(C#N)cc2)=C(C#N)C1c1ccco1 (stereo not given) | -1 (active)
12 | Cc1cccc(N=C2NC(=O)/C(=C/C=C/c3ccco3)S2)c1C | 1 (active)
13 | O=C(N/N=C\c1ccc(Cl)s1)c1cccs1 | 1 (active)
14 | O=C(CNC(=S)NC(=O)c1cccs1)c1ccccc1 | 1 (active)
15 | CCOC(=O)c1c(-c2ccccc2)csc1NC(=S)NC | 1 (active)
16 | COCCNC(=O)CN1C(=O)CSc2ncccc21 | 1 (active)
17 | Cc1cc(N2CCOCC2)n2nc(C)c(-c3ccccc3)c2n1 | 0
18 | CC(=C/c1ccccc1)/C=N/n1c(-c2ccco2)n[nH]c1=S | 0
19 | O=C(CNC1CCCCCC1)Nc1ccc(N2CCCC2)cc1 | 0
20 | CCc1cc2cc(C)ccc2nc1SCC(=O)N1CCN(C(=O)c2ccco2)CC1 | 0
21 | Cc1nc2nc(Cc3ccccc3)[nH]n2c(=O)c1Cc1ccccc1 | 0
22 | O=C(COc1ccc(Cl)cc1Cl)NC(=S)N1CCCc2ccccc21 | 0
23 | COC(=O)c1cc(NC(=O)c2ccoc2C)cc(C(=O)OC)c1 | 0
24 | COc1ccc(C2C(C(N)=O)=C(C)Nc3nc(-c4cccc(Cl)c4)nn32)cc1OC (stereo not given) | 0
25 | Cc1nc2ccccn2c1-c1csc(NCc2ccco2)n1 | -1 (active)
26 | Fc1ccccc1CNC(=S)Nc1ccc(Cl)cc1 | 1 (active)
27 | CCCCN(CCCC)C(=O)CSc1nnc2n(C)c(=O)c3c4c(sc3n12)CCCC4 | -0.5

Row | SMILES | manual score
28 | CC(C)CC(=O)NC(=S)Nc1nc(-c2cccc3ccccc23)cs1 | 0
29 | CC(Nc1ccc(Br)cn1)c1cc(Cl)ccc1O (stereo not given) | 0
30 | CCc1cc(C(=O)NNC(=S)Nc2cc(C)ccc2C)cs1 | 1 (active)
31 | CCc1cccc(NC(=O)CSC2=NS(=O)(=O)c3ccccc32)c1 | 1 (active)
32 | COc1ccc(-c2nnc(NC(=O)c3ccc(S(=O)(=O)N4COCC4(C)C)cc3)o2)cc1 | 1 (active)
33 | COc1ccc(C2CC(c3ccc(Cl)c(Cl)c3)Nc3nc(N)nn32)cc1 (stereo not given) | 1 (active)
34 | CCn1c(NC(=S)Nc2ccccc2)nc2ccccc21 | 0
35 | CC(/C=C/c1ccccc1)=N/NC(=O)c1cc([N+](=O)[O-])cc([N+](=O)[O-])c1 | 0
36 | Cc1cccc(C(=O)NC(=S)NNC(=O)c2ccccc2Cl)c1 | 1 (active)
37 | C=CCNCc1cccn1-c1sc2c(c1C#N)CCCC2 | -1 (active)
38 | CNC(=S)N1CCN(c2ccc(OC)cc2)CC1 | 0
39 | CCNc1nnc(-c2ccc(C)cc2)o1 | -0.5
40 | CCc1c(C)c(C#N)c2nc3ccccc3n2c1NCc1ccco1 | -1 (active)
41 | Cc1ccc2nc(-c3ccc(O)cc3)c(Nc3ccc4c(c3)OCCO4)n2c1 | -1 (active)
42 | Cc1ccc(/C=N/n2c(COc3ccccc3)n[nH]c2=S)s1 | 0
43 | O=C(Nc1cccs1)Nc1c(F)c(F)c(F)c(F)c1F | 1 (active)
44 | CCC1CCCN1Cn1cnc2c([nH]c3ccc(OC)cc32)c1=O (stereo not given) | 0
45 | CN1CCN(S(=O)(=O)c2cccc(S(=O)(=O)c3cccc(S(=O)(=O)N4CCN(C)CC4)c3)c2)CC1 | 0
46 | Cc1ccc(-n2c(CSc3nc(C)cc(C)n3)nnc2SCC(=O)NCc2ccco2)cc1 | 0
47 | CC(C)Sc1nc2c(c(=O)[nH]1)C(c1cccs1)C1=C(CC(C)(C)CC1=O)N2 (stereo not given) | -1 (active)
48 | O=C(NC(=S)N1CCN(Cc2ccccc2)CC1)c1ccccc1 | 1 (active)
49 | C/C(CC(C)(C)C1CCCCC1)=N\NC(N)=S | 0
50 | Cc1cccc(OCC(=O)Nc2ccccc2N2CCN(C(=O)C(C)C)CC2)c1C | -1 (active)
51 | Cc1ccc(NC(=O)CN2c3cccc4cccc(c34)S2(=O)=O)cc1S(=O)(=O)N1CCOCC1 | 1 (active)
52 | Cc1cc(C(=O)N2CCN(CCc3ccccc3)CC2)no1 | 0
53 | Cc1cccc(-c2nc(CN3CCCC(C(=O)NC4CCCCC4)C3)c(C)o2)c1 (stereo not given) | -1 (active)
54 | Cc1ccc(N2CC(C(=O)N/N=C/c3sccc3C)CC2=O)cc1 (stereo not given) | 0.5

Row | SMILES | manual score
55 | C=CCN(CC=C)C(=S)NC(=O)c1ccc([N+](=O)[O-])cc1 | 1 (active)
56 | O=C(NC(=S)Nc1cc(C(F)(F)F)ccc1Cl)c1ccccc1 | 0
57 | Cc1ccc(C(=O)NNc2nc3ccccc3nc2C(F)(F)F)cc1 | 1 (active)
58 | OC(c1ccccc1)C1CN(Cc2ccccc2)CCC1(O)c1ccccc1 (stereo not given) | -1 (active)
59 | CCCOC(=S)NC(=O)c1sc2ccccc2c1Cl | 1 (active)
60 | COc1ccc(NC(=O)NC(C)c2ccncc2)cc1OC (stereo not given) | 0
61 | O=C(/C=C/c1ccccc1)c1cc(Br)ccc(=O)c1O | 1 (active)
62 | S=C(N/N=C/c1ccccc1Cl)Nc1ccccc1 | 0.5
63 | CC1(C)Cc2nc(NCCN3CCOCC3)c(C#N)cc2CO1 | 0
64 | O=C(NCCSCc1ccco1)Nc1cccc(Cl)c1 | 1 (active)
65 | CC1(C)Cc2c(ccc3ccccc23)-c2nnc(-c3cccnc3)n21 | 0
66 | CCN(CC)c1ccc(C(=O)NC(=S)N2CCN(Cc3ccc4c(c3)OCO4)CC2)cc1 | 0
67 | Clc1cccc(CSc2nnc(-c3ccccn3)n2Cc2ccco2)c1 | 0
68 | CCOC(=O)C(CC)n1cnc2c(nnn2-c2ccc(OC)cc2)c1=O (stereo not given) | 0
69 | O=C(CSc1ccc(-c2ccco2)nn1)c1ccccc1 | 0
70 | CC(C)c1nc(=S)c2ccccc2[nH]1 | 1 (active)
71 | COc1ccc(CNC(=O)CSCc2ccccc2Cl)cc1 | 0
72 | CC1(C)Cc2ccccc2-c2nnc(SCC(=O)N3CCN(c4ccccc4)CC3)n21 | 0
73 | CCOC(=O)C(CC)Sc1nnc2cc(C)c3ccccc3n12 (stereo not given) | 0
74 | CN(C)S(=O)(=O)c1cccc(NC(=S)Nc2cc(Cl)cc(Cl)c2)c1 | 1 (active)
75 | CCN(CC)c1nc(C)nc2c1cnn2CCc1ccccc1 | 0
76 | C=C(C)C1CC=C(C)/C(=N/NC(=S)Nc2ccccc2)C1 (stereo not given) | 0
77 | O=C(Nc1nnc(-c2cccs2)o1)c1cccc(Oc2ccccc2)c1 | 1 (active)
78 | CCOC(=O)c1c(C)n(C)c2ccc(O)c(CN3CCC(C)CC3)c12 | -1 (active)
79 | c1csc(CCNc2ncnc3sc4c(c23)CCC4)c1 | -1 (active)
80 | CC(=O)Nc1ccc(Oc2ncccn2)cc1 | 0
81 | Cc1cc(NC(=O)c2ccco2)ccc1NC(=O)Cc1cccs1 | 0

Row | SMILES | manual score
82 | CC(C)NC(=O)/C(=C/c1ccco1)c1ccccc1 | 0
83 | CCOc1ccccc1OCCCCCc1c(C)n[nH]c1C | 0
84 | CCc1ccc(C2=NN(c3ccc(S(N)(=O)=O)cc3)C(c3ccc(F)cc3)C2)cc1 (stereo not given) | 0
85 | CCOC(=O)c1c(NC(=S)NCCc2ccccc2)sc2c1CC(C(C)C)OC2 (stereo not given) | 0
86 | Cc1c(C2Nc3ccccc3NC3=C2C(=O)CC(C)(C)C3)cnn1C (stereo not given) | 0
87 | Oc1cccc(NC(=S)Nc2ccc(SC(F)F)cc2)c1 | 1 (active)
88 | O=C(c1cnn2c(C(F)(F)F)cc(-c3cccs3)nc12)N1CCN(Cc2ccccc2)CC1 | -0.5
89 | N#CC1(Cc2ccc([N+](=O)[O-])cc2)c2ccccc2C=CN1C(=O)c1ccccc1 (stereo not given) | 0
90 | CCc1cccc(NC(=O)CCSCCC(=O)Nc2cccc(CC)c2)c1 | 0
91 | Cc1cs/c(=N\N=C\c2cccc([N+](=O)[O-])c2)n1Cc1ccco1 | 0
92 | C=C(C)CNC(=S)N/N=C1\CCCCc2ccccc21 | 0
93 | CC(C)CN(C(=O)COC(=O)Cc1n[nH]c(=O)c2ccccc12)C1CCS(=O)(=O)C1 (stereo not given) | 0
94 | CC(=O)Oc1ccc2c(c1)Oc1cc(OC(C)=O)ccc1C21OC(=O)c2ccccc21 | 3
95 | COc1cccc(NC(=O)CSc2nnc(-c3ccoc3C)n2-c2ccccc2)c1 | -0.5
96 | CCCCNC(=S)NC(=O)c1ccc(Cl)cc1Cl | 1 (active)
97 | Cc1ccc(C)c(N2CCN(C(=O)CCCOc3cc(=O)n(C)c4ccccc34)CC2)c1 | 0
98 | CC1CC(=S)Nc2ccccc2N1Cc1ccccc1 (stereo not given) | 0
99 | FC(F)(F)c1cccc(NC(=S)NC2CCCC2)c1 | 1 (active)
100 | CN1C(=O)NC(c2ccccc2)C2=C1CN(Cc1ccccc1)C2=O (stereo not given) | 0
101 | Cc1ccccc1Cn1c(=N)n(CC(=O)c2ccco2)c2ccccc21 | -1 (active)
102 | O=c1[nH]c(CS(=O)(=O)c2ccccc2)nc2ccccc12 | 0
103 | Cc1cc2cc3c(cc2nc1SCC(=O)N1CCN(C(=O)c2ccco2)CC1)OCO3 | 0
104 | Cc1ccc(CN2C3=NCCCN3c3ccccc32)cc1 | -1 (active)
105 | CC1=NN(c2ccccc2)C(=O)C1C(=O)c1ccc(Cl)cc1 (stereo not given) | 0.5
